TGFb SMAD3 inh: TGF-b pathway inhibition; Potency, µM (top dose mostly 46.1 µM), inactives show at the highest dose activity, negative = inhibition, most hits filed as inhibitors; 1.2% of 410,000 active; AID 588855; HepG2 CAGA-GFP TGF-b/SMAD3 reporter, GFP fluorescence, 18 h; TGF-beta stimulated, 500 pg/mL final; note: % is set by controls: 0 for no effect and ±100 for the full control effect; nearly all actives have a fitted effect of over 65% in size
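Per well, imaged GFP fluorescence of HEPG2 CAGA-GFP cells gives the signal; cells get compound, then TGF-beta (500 pg/mL final), 18 h at 37 degrees C; %Activity versus -TGF-beta and +DMSO controls.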
HepG2 tox: counter-screen for TGF-b inhibitors: cytotoxicity in HepG2 cells. HepG2 CAGA-GFP viability, ATP luminescence, 18 h. AID 588856. 0.76% of 410,000 active. Potency, µM (titrated, usually from 46.1 µM), without a hit: at the highest dose activity change, negative = cytotoxicity, most hits filed as cytotoxic
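HepG2 CAGA-GFP cells (1000/well, DMEM with 1% FBS) received compound, then TGF-beta at 500 pg/mL final, and were incubated 18 hours at 37 degrees C. Viability was read by CellTiter-Glo luminescence. Media-only wells were set as complete cell-killing and DMSO as no toxicity.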
KB-V1 MDR tox: kills drug-selected multidrug resistant KB-V1 cells. 3.4% of 400,000 active. Potency, µM (titrated, usually from 46.1 µM), hits mostly cytotoxic. KB-V1 MDR cells viability, CellTiter-Glo, 72 h; note: % is set by controls: 0 for no effect and ±100 for the full control effect; nearly all actives have a fitted effect of over 60% in size
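Drug-selected KB-V1 cells, grown in DMEM lacking phenol red with 10% FBS, receive compound titrations; after three days at 37 degrees C, surviving cell ATP is quantified by CellTiter-Glo luminescence and responses normalized and curve-fitted.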
HT1080 IDH1KD tx: kills HT-1080 cells with IDH1 knockdown; HT-1080 IDH1 knockdown viability, ATP luminescence, 48 h; Potency, µM (top dose mostly 46.1 µM), without a hit: at the top dose activity, negative = toxicity, usual class: cytotoxic; 2% of 360,000 active; AID 686971;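 note: 0% = DMSO wells and -100% = cell-free medium wells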
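After a 2 h attachment period, IDH1KD HT-1080 cells took pin-transferred compound for 48 h at 37 °C; ATP-based luminescence after 10 min room-temperature reagent incubation reported viability.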
KB-3-1 tox: KB-3-1 parental cell cytotoxicity; KB-3-1 viability, CellTiter-Glo ATP luminescence, 72 h; Potency, µM (top dose mostly 46.1 µM), actives largely listed as cytotoxic; AID 1347075; 1.4% of 400,000 active; note: % is set by controls: 0 for no effect and ±100 for the full control effect; nearly all actives have a fitted effect of over 60% in size
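Cells are dispensed, compounds pinned in, plates held at 37 °C for 72 h, then CellTiter-Glo is added and luminescence read after 10 minutes. Cell line: parental KB-3-1 in phenol-red-free DMEM, 10% FBS.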
HT1080-NT tox: kills 2HG-producing HT-1080-NT fibrosarcoma cells. AID 686970. Potency, µM (top dose mostly 46.1 µM), inactives show at the top dose activity, negative = less viability, most hits filed as cytotoxic. HT-1080-NT fibrosarcoma viability, CellTiter-Glo ATP luminescence, 48 h. 1.6% of 360,000 active;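 note: NT is the 2HG producing partner of a matched IDH1 knockdown line; 0% = DMSO-treated cells and -100% = media-only wells without cells; nearly all actives have a fitted effect of over 55% in size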
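HT-1080-NT; 750 cells/well; 5% FBS RPMI; 48 h compound, 37 degrees C; CellTiter-Glo luminescence; curve fitting and curve-class assignment.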
* = called active by the depositor; i = inactive; ? = inconclusive; · = no result shown; ! = a repeat was not active. A selection: hits, their analogues and other compounds. The true share with any hit is near 6.6%. Calls come from the whole dose curve; as a rule, active = well fitted curve in the direction sought with a large enough effect; inconclusive = small, poorly fitted or top-dose-only effect, or another doubt; inactive = no such curve, though single readings can be large; an effect the other way counts as inactive or inconclusive. Potency is the fitted concentration of half-maximal effect.

SMILES | TGFb SMAD3 inh | HepG2 tox | KB-V1 MDR tox | HT1080 IDH1KD tx | KB-3-1 tox | HT1080-NT tox
O=C(COc1ccc(Cl)cc1)Nc1ccc(C(=O)OCc2cc(=O)n3ccsc3n2)cc1 | ? | 1% | i | · | i | ·
COc1cc(CNC(C)C23CC4CC(CC(C4)C2)C3)ccc1OCC(=O)NC(C)(C)C (centres undefined) | ? | -59% | ? | 23µM* | ? | ?
O=C(CCn1cccc1)NCc1ccccc1 | ? | 5% | i | -2% | i | 0%
O=C(CSc1nc2c([nH]c3ccccc32)c(=O)n1-c1ccccc1)N1CCc2ccccc21 | -1% | -10% | · | · | · | ·
O=C(c1cccs1)N1CCc2c([nH]c3ccccc23)C1c1ccc(Cl)cc1 (centres undefined) | -3% | -17% | 12µM* | -21% | 12µM* | ?
CCCCN(c1ccccc1)S(=O)(=O)c1cc2c3c(c1)C(C)C(=O)N3CCC2 (centres undefined) | ? | -5% | ? | · | ? | ·
COC(=O)c1nc(-c2ccc(C)cc2)oc1N(C)C | 0% | -8% | ? | 9% | i | -3%
Cc1ccc(-c2noc(-c3nnn(CC(=O)Nc4cccc(C(F)(F)F)c4)c3N)n2)cc1 | · | -10% | · | · | · | ·
Cc1ccc2[nH]cc(C(=O)CCl)c2c1 | ? | -105% | ? | 21µM* | ? | 16µM*
COc1ccc(NC(=O)/C=C/c2ccccc2)cn1 | 0% | -4% | i | 11% | i | 16%
N#CCC(=O)N/N=C/c1ccc(Cl)cc1 | 21% | 37% | ? | 0% | ? | -11%
CCOc1ccc(CNC(=O)c2ccc3c(c2)c(C)c(C)n3Cc2ccc(Cl)cc2)cc1 | 0% | -19% | i | · | i | ·
Cc1cccc(C)c1NC(=O)CNC(=O)C(C)N(C)CC(=O)Nc1ccc(F)cc1 (centres undefined) | ? | -2% | i | -6% | i | -10%
CCN1C(=O)[C@H]2[C@@H](c3ccc(-c4cccc(Cl)c4)c(OC)c3)N3CCCC[C@@]3(C(=O)OC)[C@H]2C1=O | ? | -15% | 21µM* | -22% | i | 0%
c1csc(-c2csc3ncnc(NCCCN4CCOCC4)c23)c1 | -4% | 5% | 3.3µM* | ? | ? | ?
Cc1ccc2[nH]cc(C(c3ccccc3)c3ccc(Cl)s3)c2c1 (centres undefined) | ? | 11µM* | ? | · | ? | ·
Cc1ccc(-c2csc3ncnc(SCC(=O)Nc4nnc(C)s4)c23)cc1 | -1% | -2% | ? | 5% | ? | 10%
c1ccc(-c2cc(-c3nnc4n3N=C(c3ccc5ccccc5c3)CS4)[nH]n2)cc1 | ? | -66% | 7.3µM* | 18µM* | i | ?
CCCCCCC(O)(c1ccccc1)C(CN1CCOCC1)c1ccccc1 (centres undefined) | 16µM* | -57% | ? | 0% | ? | -16%
CC(C)OCCCn1c(SCc2ccccc2Cl)nc2c(sc3ccccc32)c1=O | -8% | -3% | i | · | i | ·
CCN1CCN(c2nc(Nc3cccc(C)c3)nc(N)c2[N+](=O)[O-])CC1 | -18% | -21% | 4.1µM* | -21% | i | -15%
COc1ccc(C2=Nn3c(nnc3-c3ccccc3F)SC2)cc1OC1CCCC1 | 13µM* | -67% | ? | · | 8.2µM* | ·
CCn1c(/C=C/c2ccccc2)nc2ccccc2c1=O | -24% | -26% | ? | -13% | ? | -4%
Cc1[nH]n2c(=O)cc(-c3ccccc3Cl)nc2c1-c1ccccc1 | ? | -46% | i | · | 6.5µM* | ·
COc1ccc(CNCCC(c2ccc3c(c2)OCO3)c2ccccc2OC)cc1 (centres undefined) | ? | 10µM* | ? | · | i | ·
SMILES | TGFb SMAD3 inh | HepG2 tox | KB-V1 MDR tox | HT1080 IDH1KD tx | KB-3-1 tox | HT1080-NT tox
CCCc1cc(=O)[nH]c(SCC(=O)N2N=C(c3ccc(Cl)cc3)CC2c2ccco2)n1 (centres undefined) | ? | -6% | 21µM* | -5% | ? | 2%
O=c1c2ccccc2nc2n1CCN2Cc1ccc(Cl)cc1 | ? | -9% | 4.6µM* | -23% | 16µM* | ?
C[C@H](CO)N1C[C@H](C)[C@H](CN(C)Cc2ccc(-c3ccccc3)cc2)Oc2ccc(NS(=O)(=O)c3ccccc3)cc2CC1=O | ? | 11µM* | ? | ? | ? | ?
CCCN1Cc2cccc(C(=O)Nc3ccc(OC)cc3OC)c2C1=O | 21% | -52% | i | · | i | ·
Cc1cc(/C=N\NC(=O)CC(=O)NC2CCCCC2)c(C)n1-c1cccc(Cl)c1Cl | ? | -52% | 23µM* | -19% | ? | -15%
CCCOc1cccc(C2c3c(-c4ccccc4O)n[nH]c3C(=O)N2Cc2ccco2)c1 (centres undefined) | ? | -111% | · | · | · | ·
CCNC(=O)c1nn(-c2ccccc2C)nc1CO | 3% | 8% | · | · | · | ·
CC(C)CCOc1ccc(C2=NNC(=O)CC2)cc1 | 0% | 9% | 1.8µM* | -5% | ? | 0%
Cc1ccc2nc(SCc3nc4cc(Cl)ccc4c(=O)[nH]3)[nH]c2c1 | 18% | -13% | i | -3% | i | -11%
O=C(Nc1cccc([N+](=O)[O-])c1)c1ccc([N+](=O)[O-])o1 | ? | -63% | ? | ? | i | ?
C(=N\Nc1nc(Nc2ccccc2)nc(N2CCOCC2)n1)/c1c[nH]c2ccccc12 | 4% | -22% | 23µM* | ? | ? | ?
O=C(Nc1cccc(O)c1)c1noc2c1CCc1ccccc1-2 | ? | -81% | 23µM*! | -28% | i | -26%
CC(C)NC(=O)C1(C)CCCCN1Cc1ccc(OCc2ccccc2)cc1 (centres undefined) | ? | -77% | ? | ? | 16µM* | ?
Cc1ccccc1-c1nc(-c2ccccn2)no1 | 0% | -79% | ? | 21µM* | ? | 23µM*
CCN1/C(=C/C=C/c2oc3ccc(-c4ccccc4)cc3[n+]2CC)Oc2ccc(-c3ccccc3)cc21 | 103% | -111% | 15µM* | 0.92µM* | 9.2µM* | 2.6µM*
